Source: PubChem BioAssay (NCI)
This is part of a sample that, as a whole, favours compounds with a hit. Of some 83,000 tested, about 20% had one in any assay.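 Each cell line was grown in a 96-well plate and treated with one concentration of compound for 48 hours. Values below 10 were considered active.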 The source made the active and inactive calls.

Assays:
Experiment in all cases: NCI-60 one-dose screen, 48 h (100 = growth as untreated, 0 = no growth, -100 = all killed)
Conditions in all cases: 10 µM unless noted
NCI-H23 lung = tested on: NCI-H23 lung
NCI-H226 lung = tested on: NCI-H226 lung
NCI-H322M lung = tested on: NCI-H322M lung
HOP-62 NSCLC = tested on: HOP-62 NSCLC
NCI-H460 lung = tested on: NCI-H460 lung
HOP-92 NSCLC = tested on: HOP-92 NSCLC
NCI-H522 lung = tested on: NCI-H522 lung
A549/ATCC NSCLC = tested on: A549/ATCC NSCLC
786-0 renal = tested on: 786-0 renal
COLO 205 colon = tested on: COLO 205 colon

Measured: growth

COc1ccc(C2C(C#N)=C(N)Oc3c2sc2c(F)cccc32)cc1 (stereo not given)
inactive: NCI-H23 lung 34.6% | NCI-H226 lung 76% | NCI-H322M lung 50% | HOP-62 NSCLC 22.9% | NCI-H460 lung 11.6% | HOP-92 NSCLC 41.7% | A549/ATCC NSCLC 36.7% | 786-0 renal 29.4%
active: NCI-H522 lung 6.47% | COLO 205 colon 5.98%

C[C@H]1[C@H]2C3=CC[C@@H]4[C@@]5(C)C/C(=C/c6ccco6)C(=O)C(C)(C)[C@@H]5CC[C@@]4(C)[C@]3(C)CC[C@@]2(C(=O)N2CCOCC2)CC[C@@H]1C
inactive: NCI-H23 lung 44.2% | NCI-H226 lung 83.8% | NCI-H322M lung 95.3% | HOP-62 NSCLC 105% | NCI-H460 lung 94.9% | HOP-92 NSCLC 78.4% | NCI-H522 lung 38% | A549/ATCC NSCLC 70.4% | 786-0 renal 95.5% | COLO 205 colon 94.1%

Brc1cnc2[nH]cc(-c3nnc(-c4ccccc4)o3)c2c1
inactive: NCI-H23 lung 78.5% | NCI-H226 lung 66.4% | NCI-H322M lung 77.5% | HOP-62 NSCLC 85.2% | NCI-H460 lung 80.9% | HOP-92 NSCLC 74.7% | NCI-H522 lung 76.7% | A549/ATCC NSCLC 81.2% | 786-0 renal 73.6% | COLO 205 colon 82.9%

CCCCCCCC(=O)SCC/C=C/[C@@H]1CC(=O)NCc2cccc(n2)CN(Cc2ccc3ccccc3c2)CC(=O)N[C@@H](C(C)C)C(=O)O1
inactive: NCI-H23 lung 45.7% | NCI-H226 lung 67.5% | NCI-H322M lung 40% | HOP-62 NSCLC 24% | NCI-H460 lung 27.6% | HOP-92 NSCLC 18.2% | NCI-H522 lung 66.1% | A549/ATCC NSCLC 35.3% | 786-0 renal 72.1% | COLO 205 colon 33.7%

CC1=CC(=O)N(c2cccc3c(N4C(=O)C=C(C)C4=O)cccc23)C1=O
inactive: NCI-H23 lung 79.4% | NCI-H226 lung 100% | NCI-H322M lung 102% | HOP-62 NSCLC 100% | NCI-H460 lung 113% | HOP-92 NSCLC 78.6% | A549/ATCC NSCLC 96.5% | 786-0 renal 96.3%
active: NCI-H522 lung -74.6% | COLO 205 colon -45.6%

Cn1cc(-c2csc(-c3cn(C(=O)OC(C)(C)C)c4ccc(Br)cc34)n2)c2cccnc21
inactive: NCI-H23 lung 92.2% | NCI-H226 lung 101% | NCI-H322M lung 88.9% | HOP-62 NSCLC 99.2% | NCI-H460 lung 62.3% | HOP-92 NSCLC 98.7% | NCI-H522 lung 96.3% | A549/ATCC NSCLC 78.5% | 786-0 renal 99.9% | COLO 205 colon 86%

Cc1cc(N(CCCNc2ccnc3cc(Cl)ccc23)Cc2ccco2)nc(N2CCOCC2)n1
inactive: NCI-H23 lung 52.8% | NCI-H226 lung 82.7% | NCI-H322M lung 72.6% | HOP-62 NSCLC 64.4% | NCI-H460 lung 64.8% | HOP-92 NSCLC 51.8% | NCI-H522 lung 90.5% | A549/ATCC NSCLC 83.1% | 786-0 renal 68% | COLO 205 colon 56.7%

CC1(C)NCCC[C@]2(C)[C@H]3CC[C@@H]4[C@H]5[C@H](C(=O)/C=C/c6ccccn6)CC[C@]5(CO)CC[C@@]4(C)[C@]3(C)CC[C@@H]12
inactive: NCI-H23 lung 72.9% | NCI-H226 lung 85.5% | NCI-H322M lung 86.4% | HOP-62 NSCLC 77% | NCI-H460 lung 25.1% | HOP-92 NSCLC 35.6% | NCI-H522 lung 54.4% | A549/ATCC NSCLC 36.9% | 786-0 renal 85.4%
active: COLO 205 colon -74.3%

CC(=O)Oc1ccccc1C(=O)/C=C/c1cccc([N+](=O)[O-])c1
inactive: NCI-H23 lung 87.9% | NCI-H226 lung 94.2% | NCI-H322M lung 99.2% | HOP-62 NSCLC 99.2% | NCI-H460 lung 82.5% | HOP-92 NSCLC 69.8% | NCI-H522 lung 55.9% | A549/ATCC NSCLC 95.6% | 786-0 renal 81.6% | COLO 205 colon 86.7%

CCN1CCN(c2nc(C)cc(N(CCCNc3ccnc4cc(Cl)ccc34)Cc3ccco3)n2)CC1
active: COLO 205 colon -21.2%
inactive: NCI-H23 lung 62.2% | NCI-H226 lung 86.4% | NCI-H322M lung 63.5% | HOP-62 NSCLC 52.1% | NCI-H460 lung 39.9% | HOP-92 NSCLC 65.3% | NCI-H522 lung 71.6% | A549/ATCC NSCLC 50.4% | 786-0 renal 64.8%

CC1(c2ccccc2)OC1C(=O)O (stereo not given)
inactive: NCI-H23 lung 94.1% | NCI-H226 lung 104% | NCI-H322M lung 97.9% | HOP-62 NSCLC 107% | NCI-H460 lung 107% | HOP-92 NSCLC 119% | NCI-H522 lung 97.8% | A549/ATCC NSCLC 105% | 786-0 renal 99.7% | COLO 205 colon 115%

CCCCCCCCNc1cccc2c1C(=O)c1ccccc1C2=O
inactive: NCI-H23 lung 102% | NCI-H226 lung 96.5% | NCI-H322M lung 101% | HOP-62 NSCLC 115% | NCI-H460 lung 101% | HOP-92 NSCLC 109% | NCI-H522 lung 81.3% | A549/ATCC NSCLC 91.7% | 786-0 renal 104% | COLO 205 colon 116%

COc1ccc(-c2n/c(=C\c3c(O)[nH]c4ccc(OC)cc34)cc3c2=Nc2ccccc2-3)cc1
active: NCI-H23 lung -7.74% | NCI-H460 lung -32.2% | 786-0 renal -82.3%
inactive: NCI-H226 lung 89.2% | NCI-H322M lung 97.8% | HOP-62 NSCLC 83.4% | HOP-92 NSCLC 72.1% | NCI-H522 lung 76% | A549/ATCC NSCLC 19.3% | COLO 205 colon 88.9%

Cc1ccc(/C=C(\C#N)c2cc3ccccc3n2C)cc1
inactive: NCI-H23 lung 24.6% | NCI-H226 lung 57.6% | NCI-H322M lung 58.7% | HOP-62 NSCLC 47.1% | NCI-H460 lung 11% | HOP-92 NSCLC 90.5% | NCI-H522 lung 31.3% | A549/ATCC NSCLC 31.2% | 786-0 renal 49.9%
active: COLO 205 colon 3.21%

C=C(C)[C@@H]1CC[C@]2(C(=O)OC)CC[C@]3(C)[C@H](CC[C@@H]4[C@@](C)(CC/C(N)=N/O)[C@H](C(=C)C)CC[C@]43C)[C@@H]12
inactive: NCI-H23 lung 107% | NCI-H226 lung 97.2% | NCI-H322M lung 105% | HOP-62 NSCLC 103% | NCI-H460 lung 99.5% | HOP-92 NSCLC 102% | NCI-H522 lung 95.4% | A549/ATCC NSCLC 91.8% | 786-0 renal 94.7% | COLO 205 colon 107%

COc1cc2nc(Cl)nc(Nc3cccc(C(=O)/C=C/c4ccc(F)cc4)c3)c2cc1OC
inactive: NCI-H23 lung 76% | NCI-H226 lung 73.2% | NCI-H322M lung 86.5% | HOP-62 NSCLC 85.9% | NCI-H460 lung 95.4% | HOP-92 NSCLC 75.3% | NCI-H522 lung 73.4% | A549/ATCC NSCLC 70.2% | 786-0 renal 57.7% | COLO 205 colon 89.5%

COc1ccccc1CNc1nc(N)nc2[nH]c3ccc(O)cc3c12
inactive: NCI-H23 lung 57.8% | NCI-H226 lung 92.6% | NCI-H322M lung 61.5% | HOP-62 NSCLC 37% | NCI-H460 lung 18.3% | HOP-92 NSCLC 34.1% | NCI-H522 lung 18.7% | A549/ATCC NSCLC 40.6% | 786-0 renal 83.2% | COLO 205 colon 33.6%

COc1cnc2c(c1)C(=O)c1c-2n(CCCN2CCN(CCO)CC2)c(=O)c2cc([N+](=O)[O-])ccc12
inactive: NCI-H226 lung 64% | HOP-62 NSCLC 39.8% | HOP-92 NSCLC 76.9% | NCI-H522 lung 38.3% | COLO 205 colon 62%
active: NCI-H23 lung -40.2% | NCI-H322M lung -20.4% | NCI-H460 lung -75.7% | A549/ATCC NSCLC -88.9% | 786-0 renal -85.4%

CCCCC/C(=C\c1ccccc1)C1OC(C)C(C)O1 (stereo not given)
inactive: NCI-H23 lung 90.2% | NCI-H226 lung 83.4% | NCI-H322M lung 112% | HOP-62 NSCLC 93.5% | NCI-H460 lung 107% | HOP-92 NSCLC 95% | NCI-H522 lung 68.5% | A549/ATCC NSCLC 68.5% | 786-0 renal 91.2% | COLO 205 colon 106%

CC[C@H](CC[C@@H](C)[C@H]1CC[C@H]2[C@@H]3/C(=C/c4cccnc4)C(=O)C4=CC(=O)CC[C@]4(C)[C@H]3CC[C@]12C)C(C)C
inactive: NCI-H23 lung 69.3% | NCI-H226 lung 87.5% | NCI-H322M lung 98.4% | HOP-62 NSCLC 99.2% | NCI-H460 lung 98.5% | HOP-92 NSCLC 81.6% | NCI-H522 lung 91% | A549/ATCC NSCLC 54.4% | 786-0 renal 105% | COLO 205 colon 113%

CC(C)C[C@@H](NC(=O)[C@@H](Cc1ccccc1)NC(=O)c1cnccn1)B1O[C@H]2[C@H](O)[C@@H](C(=O)NCCCC[C@@H]3NC(=O)[C@@H](Cc4ccccc4)NC(=O)[C@H](CC(=O)O)NC(=O)CNC(=O)[C@H](CCCN=C(N)N)NC3=O)O[C@@H](CN)[C@H]2O1
active: NCI-H23 lung -29.2% | NCI-H226 lung -45.8% | NCI-H322M lung 6.41% | HOP-62 NSCLC -50.5% | NCI-H460 lung -44.6% | HOP-92 NSCLC -70.4% | NCI-H522 lung -67.9% | A549/ATCC NSCLC -55.2% | 786-0 renal -12.8% | COLO 205 colon -81.1%

CN1CCN(c2ccc3nc(-c4[nH]ncc4Nc4ncnc5c4OCCCN5)[nH]c3c2)CC1
active: NCI-H23 lung -53.9% | NCI-H226 lung -76.4% | NCI-H322M lung -67.3% | HOP-62 NSCLC -48.4% | NCI-H460 lung -69.8% | HOP-92 NSCLC -29.3% | NCI-H522 lung -26.2% | A549/ATCC NSCLC -63% | 786-0 renal -59.3% | COLO 205 colon -72.5%

Cn1cc(-c2csc(-c3c[nH]c4ccccc34)n2)c2cccnc21
inactive: NCI-H23 lung 30.3% | NCI-H226 lung 60.3% | NCI-H322M lung 56.1% | HOP-62 NSCLC 45.5% | NCI-H460 lung 14.6% | HOP-92 NSCLC 49.5% | A549/ATCC NSCLC 40.3% | 786-0 renal 45.7%
active: NCI-H522 lung 5.06% | COLO 205 colon 9.57%

COc1cccc(-c2nn(-c3ccccc3)cc2-c2ccnc(NCCCN)c2)c1
inactive: NCI-H23 lung 60% | NCI-H226 lung 78.7% | NCI-H322M lung 78.5% | HOP-62 NSCLC 47.9% | NCI-H460 lung 27.9% | HOP-92 NSCLC 32.3% | NCI-H522 lung 83.4% | A549/ATCC NSCLC 68% | 786-0 renal 52.1% | COLO 205 colon 26.1%

C[C@H]1[C@@H]2[C@H]3CC[C@@H]4[C@@]5(C)Cc6c([nH]c7ccccc67)C(C)(C)[C@@H]5CC[C@@]4(C)[C@]3(C)CC[C@]23CO[C@]1(C)[C@@H](C(=O)/C=C/c1ccccn1)C3
inactive: NCI-H23 lung 91.7% | NCI-H226 lung 101% | NCI-H322M lung 112% | HOP-62 NSCLC 109% | NCI-H460 lung 98.3% | HOP-92 NSCLC 67.2% | NCI-H522 lung 92.1% | A549/ATCC NSCLC 89.4% | 786-0 renal 106% | COLO 205 colon 102%
